PubChem BioAssay (NCATS)
Records with an inconclusive call do not appear. Where a call stands in place of a potency, no number is given. Activity calls are given as the source filed them. Calls follow the shape of the dose curve; as a rule, active = well fitted inhibition curve with a large enough effect; inconclusive = small, poorly fitted or top-dose-only effect; inactive = flat fitted curve, though single readings scatter. Peptide text beside a SMILES is read from it.

The compounds below were run against Aldehyde dehydrogenase, mitochondrial (Homo sapiens) (UniProt P05091) (assay: qHTS for Inhibitors of the Aldehyde Dehydrogenase Family (ALDH2) Primary screen (AID 2061308; also: nearly all actives have a fitted effect of over 55% in size)). Settings: ALDH2 enzyme inhibition qHTS, 1536-well; series mostly up to 56 µM.

SMILES | Potency | activity change, negative = inhibition
COC(=O)C1=CO[C@@H](O[C@@H]2O[C@H](CO[C@@H]3O[C@H](CO)[C@@H](O)[C@H](O)[C@H]3O)[C@@H](O)[C@H](O)[C@H]2O)[C@@H]2C(CO)=CC[C@H]12 | inactive | 
C/C=C(/C)C(=O)O[C@@H]1C[C@@H](OC(=O)/C(C)=C\C)[C@@]2(C)C3C(=O)C=C(C)C2C3C1(C)C | inactive | 
C=C[C@@]1(C)CC(=O)C2[C@](C)(O1)[C@@H](OC(C)=O)[C@@H](O)[C@H]1C(C)(C)CCC[C@]21C (stereo not given in full) | inactive | 
C/C=C1\[C@H](O[C@@H]2O[C@H](CO)[C@@H](O)[C@H](O)[C@H]2O)OC=C(C(=O)O)[C@H]1CC(=O)OCCc1ccc(O)cc1 | inactive | 
C=C(C(=O)O)C1CCC2(C)CCCC(C)(O)C2C1 (stereo not given) | inactive | 
N#CC1C(=O)Nc2scc(-c3ccc(-c4ccccc4O)cc3)c2C1=O (stereo not given) | inactive | 
C/C=C/C=C/C(O)=C1/C(=O)[C@]2(C)C(=O)[C@@](C)(O)[C@H]1[C@H]([C@@]1(C)OC(=O)C(C)=C1O)[C@H]2C(=O)CC/C=C/C | inactive | 
O=C(O)CC1(O)C(=O)Nc2ccccc21 (stereo not given) | inactive | 
O=C(O)Cc1cn([C@@H]2OC[C@@H](O[C@@H]3O[C@H](CO)[C@@H](O)[C@H](O)[C@H]3O)[C@H](O)[C@H]2O[C@@H]2O[C@H](CO)[C@@H](O)[C@H](O)[C@H]2O)c2ccccc12 | inactive | 
Cc1cc(NC(=O)c2cccc(NC(=O)/C=C/CN(C)C)c2)ccc1Nc1nccc(-c2cccnc2)n1 | inactive | 
CC1CCC2(CO)C(C(=O)O)=CCCC2C1(C)CCc1ccoc1 (stereo not given) | inactive | 
CCN(CCN(C)C)C(=O)CNCc1cc(C(N)=O)ccn1 | inactive | 
Nc1nc2c(ncn2CCC(CO)CO)c(=O)[nH]1 | inactive | 
C=C1C(=O)O[C@@H]2/C=C(\C)CC/C=C(\C)CC[C@@H]12 | inactive | 
C[C@H](/C=C/[C@@]1(O)[C@H](C)CC(=O)CC1(C)C)O[C@@H]1O[C@H](CO[C@@H]2OC[C@@H](O)[C@H](O)[C@H]2O)[C@@H](O)[C@H](O)[C@H]1O | inactive | 
CC(=O)NCc1cccc(OC[C@@H](O)CNCCc2ccc(NS(=O)(=O)c3ccccc3)cc2)c1 | inactive | 
C=C1CC23CC1CCC2C12OC(=O)C(C)(C(O)CC1O)C2C3C(=O)O (stereo not given) | inactive | 
O=C(O)C(Cc1ccccc1)NC(=O)C1CCCN1 (stereo not drawn) (H-Pro-Phe-OH; configuration not given here) | inactive | 
COc1cc(C)c(C(=O)O[C@H]2[C@@H](OC(C)=O)[C@H](n3ccc(=O)[nH]c3=O)O[C@@H]2CO)c(OC)c1 | inactive | 
CC1(C)CC[C@]2(C(=O)O[C@@H]3O[C@H](CO)[C@@H](O)[C@H](O)[C@H]3O)[C@H](O)C[C@]3(C)C(=CCC4[C@@]5(C)CC[C@H](O[C@@H]6OC[C@@H](O)[C@H](O)[C@H]6O)[C@@](C)(C(=O)O)C5CC[C@]43C)[C@@H]2C1 (stereo not given in full) | inactive | 

SMILES | Potency | activity change, negative = inhibition
CC(C)=CCC[C@](C)(O[C@@H]1O[C@H](CO)[C@@H](O)[C@H](O)[C@H]1O)[C@H]1CC[C@]2(C)[C@@H]1[C@H](O)CC1[C@@]3(C)CC[C@H](O)C(C)(C)C3[C@@H](O[C@@H]3O[C@H](CO)[C@@H](O)[C@H](O)[C@H]3O[C@@H]3OC[C@@H](O)[C@H](O)[C@H]3O)C[C@]12C (stereo not given in full) | inactive | 
CS/C=C/C(=O)O[C@@H]1CCC2=CC(=O)C(=C(C)C)C[C@]2(C)[C@H]1C | inactive | 
CC(=O)O[C@H]1C[C@@](O)(C(C)C)[C@@H]2[C@@H](OC(=O)c3ccc(O)cc3)CC(C)=CC[C@@]12C | inactive | 
CC1C(=O)CC2C3CCC(C(=O)O)C12CC3(C)CO (stereo not given) | inactive | 
CN1c2c(nc(N)[nH]c2=O)NC[C@@H]1CNc1ccc(C(=O)N[C@@H](CCC(=O)O)C(=O)O)cc1 | inactive | 
CC(C)=CCC/C(C)=C/CO[C@@H]1O[C@H](CO[C@@H]2O[C@@H](CO)[C@H](O)[C@H]2O)[C@@H](O)[C@H](O)[C@H]1O | inactive | 
NC1CCCCN(c2c(F)cc3c(=O)c(C(=O)O)cn(C4CC4)c3c2Cl)C1 (stereo not given) | inactive | 
CC(=O)OCCC(C)CCC1C(C)(O)CCC2C(C)(C)CCCC21C (stereo not given) | inactive | 
CC1(C)COC(=O)[C@@H]1O[C@@H]1O[C@H](CO)[C@@H](O)[C@H](O)[C@H]1O | inactive | 
C[C@@H]1O[C@@H](O[C@H]2[C@H](OC(=O)[C@]34CCC(C)(C)C[C@H]3C3=CCC5[C@@]6(C)C[C@H](O)[C@H](O[C@@H]7O[C@H](C(=O)O)[C@@H](O)[C@H](O)[C@H]7O)[C@@](C)(CO)C6[C@H](O)C[C@@]5(C)[C@]3(C)C[C@H]4O)O[C@@H](CO)[C@@H]2O)[C@H](O)[C@H](O)[C@H]1O[C@@H]1OC[C@@H](O)[C@H](O[C@H]2OC[C@](O)(CO)[C@H]2O)[C@H]1O (stereo not given in full) |  | 4.26% [at 11.2 µM] (inactive)
C=CC1(C)CC(OC(=O)C(=C)C(O)COC(C)=O)C(C(=C)C(=O)OC)C(O)C1C(=C)CO (stereo not given) | inactive | 
COc1c(C)c(OCC=C(C)C)cc2c1CNC2=O | inactive | 
C=C1C(OC(C)=O)C(=O)C2C(C)(C)C(OC(C)=O)CCC2(C)C1CC(OC(C)=O)/C(C)=C/COC(C)=O (stereo not given) | inactive | 
C=C1C(OC(C)=O)[C@@]23CCC4[C@](C)(C(=O)O)CCC[C@@]4(C)[C@]2(O)CC[C@H]1C3 (stereo not given in full) | inactive | 
C[C@]12CC/C(=N\OCC(=O)O)C=C1CC[C@@H]1[C@@H]2[C@@H](O)C[C@@]2(C)[C@H]1CC[C@]2(O)C(=O)CO | inactive | 
COC(=O)C1=CO[C@@H](O[C@@H]2O[C@H](CO)[C@@H](O)[C@H](O)[C@H]2O)[C@@H]2[C@@H](C(=O)OC)[C@@H](O)C(O)[C@H]12 (stereo not given in full) | inactive | 
COC(=O)/C=C/C12COC(C)(C)C1C(O)C(OC(C)=O)C1(C)C2CCC2(C)C(c3ccoc3)OC(=O)C3OC321 (stereo not given) | inactive | 
C/C=C(\C)C(=O)OCC1OC(OC2OC(CO)C(O)C(O)C2O)C(O)C(O)C1O (stereo not given) | inactive | 
CC(=O)O[C@@H]1C[C@@H](C)[C@](O)(CCC2=CC(=O)OC2)[C@@]2(C)CCCC(C)(C)C12 (stereo not given in full) | inactive | 
C/C(=C\CCC(C)CCO)C(=O)OC[C@H]1O[C@@H](O[C@@H]2OC=C(C(=O)O)[C@H]3CC[C@](C)(O)[C@@H]23)C(O)[C@@H](O)C1O (stereo not given in full) | inactive | 
